# Laboratory results reported in article PMC7862700, “An all-to-all approach to the identification of sequence-specific readers for epigenetic DNA modifications on cytosine”.
# Experiments:
# Assay in all cases: DAPPL (digital affinity profiling via proximity ligation, sequencing); 10 mM Tris-HCl pH 7.5, 50 mM NaCl, 1 mM DTT, 4% glycerol, room temperature, 30 min; GST-TFs on glutathione beads, 16-mer random dsDNA library, 0.1% formaldehyde crosslink after washing; high values mean tight binding
# FLI1 = target: T1, FLI1 (Homo sapiens, UniProt Q01543 1-452); conditions: protein: recombinant; tags: N-terminal GST; dsDNA, one strand shown
# T1 sequence: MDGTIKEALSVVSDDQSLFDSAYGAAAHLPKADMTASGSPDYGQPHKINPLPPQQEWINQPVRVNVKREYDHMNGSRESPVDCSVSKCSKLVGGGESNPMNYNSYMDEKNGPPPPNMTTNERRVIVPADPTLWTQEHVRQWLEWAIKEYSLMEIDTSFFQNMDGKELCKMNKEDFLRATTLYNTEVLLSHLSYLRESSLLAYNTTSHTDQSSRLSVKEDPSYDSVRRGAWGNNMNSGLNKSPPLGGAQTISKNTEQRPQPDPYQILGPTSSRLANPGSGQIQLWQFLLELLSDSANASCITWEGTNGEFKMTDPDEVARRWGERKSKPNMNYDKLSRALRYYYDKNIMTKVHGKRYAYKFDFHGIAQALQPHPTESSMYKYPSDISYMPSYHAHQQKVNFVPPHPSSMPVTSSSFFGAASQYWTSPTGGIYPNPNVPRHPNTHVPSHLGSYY
# In short: (§1)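 Binding signal is each hexamer's read frequency for a factor divided by its frequency in the tag-only sample. The factors were GST-fused human transcription factors from yeast, captured on glutathione beads, DNA-barcoded and pooled with that sample. Pools were incubated with 200 nmole of a random double-stranded 16-mer DNA library in Tris/NaCl/DTT/glycerol buffer at room temperature for 30 min, then washed, crosslinked with 0.1% formaldehyde, proximity-ligated with BsaI/T4 ligase (1 h, 37 °C), PCR-amplified and sequenced on an Illumina NextSeq500.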
# ELK1 = target: T2, ELK1 (Homo sapiens, UniProt P19419 1-428); conditions: protein: recombinant; tags: N-terminal GST; dsDNA, one strand shown
# T2 sequence: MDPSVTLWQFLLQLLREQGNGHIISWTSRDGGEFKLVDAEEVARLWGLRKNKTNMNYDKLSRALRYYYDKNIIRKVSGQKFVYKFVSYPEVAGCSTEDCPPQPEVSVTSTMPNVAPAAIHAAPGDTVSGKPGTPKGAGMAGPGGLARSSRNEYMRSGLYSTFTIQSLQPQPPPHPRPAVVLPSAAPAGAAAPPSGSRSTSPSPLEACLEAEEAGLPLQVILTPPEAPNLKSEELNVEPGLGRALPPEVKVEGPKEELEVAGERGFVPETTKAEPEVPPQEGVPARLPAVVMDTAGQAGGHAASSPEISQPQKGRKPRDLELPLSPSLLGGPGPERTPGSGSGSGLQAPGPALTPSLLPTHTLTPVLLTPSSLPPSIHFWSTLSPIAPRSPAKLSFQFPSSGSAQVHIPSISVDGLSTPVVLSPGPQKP
# In short: as §1
# GABPA = target: T3, GABPA (Homo sapiens, UniProt Q06546 1-454); conditions: protein: recombinant; tags: N-terminal GST; dsDNA, one strand shown
# T3 sequence: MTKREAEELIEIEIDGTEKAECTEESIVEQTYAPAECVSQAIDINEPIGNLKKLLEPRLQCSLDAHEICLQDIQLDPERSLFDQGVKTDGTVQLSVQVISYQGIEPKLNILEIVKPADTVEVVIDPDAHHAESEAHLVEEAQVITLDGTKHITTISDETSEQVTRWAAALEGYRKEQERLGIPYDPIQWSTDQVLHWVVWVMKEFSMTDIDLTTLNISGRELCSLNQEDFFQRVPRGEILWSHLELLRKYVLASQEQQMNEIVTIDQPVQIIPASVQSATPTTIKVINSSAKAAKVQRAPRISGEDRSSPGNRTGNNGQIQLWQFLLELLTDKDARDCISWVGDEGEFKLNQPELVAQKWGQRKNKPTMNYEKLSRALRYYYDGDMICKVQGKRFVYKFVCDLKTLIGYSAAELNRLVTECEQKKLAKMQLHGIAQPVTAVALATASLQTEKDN
# In short: as §1
# ERG = target: T4, ERG (Homo sapiens, UniProt P11308 1-479); conditions: protein: recombinant; tags: N-terminal GST; dsDNA, one strand shown
# T4 sequence: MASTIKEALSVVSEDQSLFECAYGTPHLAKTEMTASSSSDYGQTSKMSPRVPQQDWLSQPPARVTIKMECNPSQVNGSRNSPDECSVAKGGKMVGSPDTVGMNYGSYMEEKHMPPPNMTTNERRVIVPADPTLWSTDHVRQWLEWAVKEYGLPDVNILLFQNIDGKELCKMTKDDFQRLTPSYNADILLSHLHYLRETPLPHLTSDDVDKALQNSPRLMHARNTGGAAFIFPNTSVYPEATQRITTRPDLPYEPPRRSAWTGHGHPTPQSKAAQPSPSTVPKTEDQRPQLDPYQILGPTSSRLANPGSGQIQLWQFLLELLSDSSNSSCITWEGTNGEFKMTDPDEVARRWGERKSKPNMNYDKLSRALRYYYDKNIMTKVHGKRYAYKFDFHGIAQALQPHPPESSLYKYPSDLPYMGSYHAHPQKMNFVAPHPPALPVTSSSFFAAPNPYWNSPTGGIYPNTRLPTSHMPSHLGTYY
# In short: as §1
# ELF1 = ELF1 (Homo sapiens, UniProt P32519 1-619); conditions: protein: recombinant; tags: N-terminal GST; dsDNA, one strand shown
# ELF1, sequence (P32519 whole entry): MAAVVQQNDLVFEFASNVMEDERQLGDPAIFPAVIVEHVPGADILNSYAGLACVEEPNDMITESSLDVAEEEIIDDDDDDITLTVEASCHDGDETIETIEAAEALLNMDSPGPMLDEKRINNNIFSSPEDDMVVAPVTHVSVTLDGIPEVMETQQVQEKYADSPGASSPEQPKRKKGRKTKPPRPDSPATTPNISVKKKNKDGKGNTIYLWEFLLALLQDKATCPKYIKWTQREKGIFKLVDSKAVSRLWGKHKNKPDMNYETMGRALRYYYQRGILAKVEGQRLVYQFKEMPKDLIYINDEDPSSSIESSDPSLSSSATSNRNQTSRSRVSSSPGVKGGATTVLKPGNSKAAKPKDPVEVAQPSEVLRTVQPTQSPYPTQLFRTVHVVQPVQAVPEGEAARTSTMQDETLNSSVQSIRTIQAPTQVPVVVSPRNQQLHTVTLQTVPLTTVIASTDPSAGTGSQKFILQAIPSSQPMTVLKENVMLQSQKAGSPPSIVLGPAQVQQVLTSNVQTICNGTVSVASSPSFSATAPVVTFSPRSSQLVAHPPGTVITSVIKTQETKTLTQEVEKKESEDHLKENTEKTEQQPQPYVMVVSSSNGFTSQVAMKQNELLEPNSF
# In short: as §1
# EHF = target: T5, EHF (Homo sapiens, UniProt Q9NZC4 1-300); conditions: protein: recombinant; tags: N-terminal GST; dsDNA, one strand shown
# T5 sequence: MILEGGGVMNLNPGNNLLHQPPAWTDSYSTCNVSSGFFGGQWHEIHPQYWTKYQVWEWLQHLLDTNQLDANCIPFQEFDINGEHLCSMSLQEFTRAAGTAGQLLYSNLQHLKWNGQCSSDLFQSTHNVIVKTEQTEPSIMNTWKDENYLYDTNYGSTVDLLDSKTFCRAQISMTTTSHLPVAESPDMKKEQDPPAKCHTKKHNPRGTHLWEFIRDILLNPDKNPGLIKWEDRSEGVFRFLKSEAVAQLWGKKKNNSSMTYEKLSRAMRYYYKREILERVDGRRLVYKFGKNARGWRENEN
# In short: as §1
# SPI1 = SPI1 (Homo sapiens, UniProt P17947 1-270); conditions: protein: recombinant; tags: N-terminal GST; dsDNA, one strand shown
# In short: as §1
# SPIB = SPIB (Homo sapiens, UniProt Q01892 1-262); conditions: protein: recombinant; tags: N-terminal GST; dsDNA, one strand shown
# SPIB, sequence (Q01892 whole entry): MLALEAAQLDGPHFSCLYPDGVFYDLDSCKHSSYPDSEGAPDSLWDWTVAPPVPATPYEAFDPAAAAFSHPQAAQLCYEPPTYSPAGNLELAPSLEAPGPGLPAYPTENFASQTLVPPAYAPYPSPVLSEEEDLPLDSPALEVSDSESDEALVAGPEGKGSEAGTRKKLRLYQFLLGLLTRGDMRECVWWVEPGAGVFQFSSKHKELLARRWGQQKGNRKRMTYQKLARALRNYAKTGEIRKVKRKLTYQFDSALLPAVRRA
# In short: as §1
# ELK3 = target: T6, ELK3 (Homo sapiens, UniProt P41970 1-407); conditions: protein: recombinant; tags: N-terminal GST; dsDNA, one strand shown
# T6 sequence: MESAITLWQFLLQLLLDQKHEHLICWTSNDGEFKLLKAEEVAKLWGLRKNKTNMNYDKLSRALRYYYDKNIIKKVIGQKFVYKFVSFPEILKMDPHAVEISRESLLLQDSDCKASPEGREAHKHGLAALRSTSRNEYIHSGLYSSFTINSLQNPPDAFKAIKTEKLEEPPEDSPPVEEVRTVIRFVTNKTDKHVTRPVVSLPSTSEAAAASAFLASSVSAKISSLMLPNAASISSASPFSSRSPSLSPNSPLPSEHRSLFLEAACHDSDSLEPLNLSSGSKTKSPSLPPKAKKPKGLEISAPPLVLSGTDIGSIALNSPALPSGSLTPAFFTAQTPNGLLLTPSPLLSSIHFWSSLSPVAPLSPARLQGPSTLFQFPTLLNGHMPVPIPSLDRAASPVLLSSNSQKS
# In short: as §1
# FEV = target: T7, FEV (Homo sapiens, UniProt Q99581 1-238); conditions: protein: recombinant; tags: N-terminal GST; dsDNA, one strand shown
# T7 sequence: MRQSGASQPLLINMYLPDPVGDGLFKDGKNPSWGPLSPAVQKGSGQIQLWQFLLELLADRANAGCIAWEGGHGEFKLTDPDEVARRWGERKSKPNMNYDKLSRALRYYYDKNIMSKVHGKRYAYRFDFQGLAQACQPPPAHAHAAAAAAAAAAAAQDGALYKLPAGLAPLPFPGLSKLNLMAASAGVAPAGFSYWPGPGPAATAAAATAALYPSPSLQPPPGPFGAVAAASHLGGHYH
# In short: as §1
# ETV5 = ETV5 (Homo sapiens, UniProt P41161 1-510); conditions: protein: recombinant; tags: N-terminal GST; dsDNA, one strand shown
# ETV5, sequence (P41161 whole entry): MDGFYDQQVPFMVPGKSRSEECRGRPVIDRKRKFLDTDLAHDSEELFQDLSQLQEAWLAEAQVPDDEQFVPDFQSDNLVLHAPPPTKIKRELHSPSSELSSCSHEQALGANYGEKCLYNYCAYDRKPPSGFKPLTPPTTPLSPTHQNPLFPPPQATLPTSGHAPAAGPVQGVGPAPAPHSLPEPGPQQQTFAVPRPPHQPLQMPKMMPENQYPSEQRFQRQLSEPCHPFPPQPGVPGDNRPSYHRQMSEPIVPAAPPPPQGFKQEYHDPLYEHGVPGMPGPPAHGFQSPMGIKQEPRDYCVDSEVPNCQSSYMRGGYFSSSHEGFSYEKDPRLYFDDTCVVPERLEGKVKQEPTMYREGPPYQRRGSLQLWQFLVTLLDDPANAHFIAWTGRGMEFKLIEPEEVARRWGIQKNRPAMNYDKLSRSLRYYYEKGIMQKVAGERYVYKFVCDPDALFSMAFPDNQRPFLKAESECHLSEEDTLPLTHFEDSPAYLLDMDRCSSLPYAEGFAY
# In short: as §1
# HSF1 = HSF1 (Homo sapiens, UniProt Q00613 1-529); conditions: protein: recombinant; tags: N-terminal GST; chain copies: 3; dsDNA, one strand shown
# HSF1, sequence (Q00613 whole entry): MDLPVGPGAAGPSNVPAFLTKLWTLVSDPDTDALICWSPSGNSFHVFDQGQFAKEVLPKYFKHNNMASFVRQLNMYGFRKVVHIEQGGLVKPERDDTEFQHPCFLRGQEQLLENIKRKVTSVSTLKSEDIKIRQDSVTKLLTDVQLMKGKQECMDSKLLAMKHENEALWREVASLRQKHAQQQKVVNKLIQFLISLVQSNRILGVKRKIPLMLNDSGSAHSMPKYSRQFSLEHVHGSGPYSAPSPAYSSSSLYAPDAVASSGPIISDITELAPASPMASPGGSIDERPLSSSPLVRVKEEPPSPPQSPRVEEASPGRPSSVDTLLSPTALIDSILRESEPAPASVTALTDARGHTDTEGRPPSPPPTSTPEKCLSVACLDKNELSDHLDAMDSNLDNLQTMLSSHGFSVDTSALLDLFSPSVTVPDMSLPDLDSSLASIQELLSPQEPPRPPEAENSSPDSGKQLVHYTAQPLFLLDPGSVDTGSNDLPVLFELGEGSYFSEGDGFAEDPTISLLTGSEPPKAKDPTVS
# In short: as §1
# SPIC = target: T8, SPIC (Homo sapiens, UniProt Q8N5J4 1-248); conditions: protein: recombinant; tags: N-terminal GST; dsDNA, one strand shown
# T8 sequence: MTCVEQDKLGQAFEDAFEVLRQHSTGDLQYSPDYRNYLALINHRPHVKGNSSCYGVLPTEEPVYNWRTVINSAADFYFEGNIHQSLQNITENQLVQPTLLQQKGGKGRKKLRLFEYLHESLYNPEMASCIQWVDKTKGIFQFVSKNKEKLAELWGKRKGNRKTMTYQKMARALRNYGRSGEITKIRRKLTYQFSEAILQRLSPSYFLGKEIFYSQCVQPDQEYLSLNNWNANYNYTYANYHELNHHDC
# In short: as §1
# ELF4 = ELF4 (Homo sapiens, UniProt Q99607 1-663); conditions: protein: recombinant; tags: N-terminal GST; dsDNA, one strand shown
# ELF4, sequence (Q99607 whole entry): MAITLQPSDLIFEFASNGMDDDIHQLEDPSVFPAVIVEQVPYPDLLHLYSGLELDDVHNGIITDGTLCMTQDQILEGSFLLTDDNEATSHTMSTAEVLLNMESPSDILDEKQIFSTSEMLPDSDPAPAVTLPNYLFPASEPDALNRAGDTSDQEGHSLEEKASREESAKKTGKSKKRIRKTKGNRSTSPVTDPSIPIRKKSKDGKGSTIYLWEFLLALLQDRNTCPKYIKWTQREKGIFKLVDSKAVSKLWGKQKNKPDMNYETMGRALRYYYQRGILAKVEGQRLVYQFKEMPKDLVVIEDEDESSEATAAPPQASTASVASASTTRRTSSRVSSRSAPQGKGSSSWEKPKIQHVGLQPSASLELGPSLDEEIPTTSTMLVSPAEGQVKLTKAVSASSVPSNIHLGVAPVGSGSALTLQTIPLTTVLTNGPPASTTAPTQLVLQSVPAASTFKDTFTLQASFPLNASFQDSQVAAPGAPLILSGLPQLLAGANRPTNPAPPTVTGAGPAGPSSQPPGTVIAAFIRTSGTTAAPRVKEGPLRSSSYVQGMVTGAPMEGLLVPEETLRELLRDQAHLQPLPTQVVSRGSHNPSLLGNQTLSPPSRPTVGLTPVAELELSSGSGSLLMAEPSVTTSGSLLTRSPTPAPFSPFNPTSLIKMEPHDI
# In short: as §1
# ELK4 = target: T9, ELK4 (Homo sapiens, UniProt P28324-2 1-405); conditions: protein: recombinant; tags: N-terminal GST; dsDNA, one strand shown
# T9 sequence: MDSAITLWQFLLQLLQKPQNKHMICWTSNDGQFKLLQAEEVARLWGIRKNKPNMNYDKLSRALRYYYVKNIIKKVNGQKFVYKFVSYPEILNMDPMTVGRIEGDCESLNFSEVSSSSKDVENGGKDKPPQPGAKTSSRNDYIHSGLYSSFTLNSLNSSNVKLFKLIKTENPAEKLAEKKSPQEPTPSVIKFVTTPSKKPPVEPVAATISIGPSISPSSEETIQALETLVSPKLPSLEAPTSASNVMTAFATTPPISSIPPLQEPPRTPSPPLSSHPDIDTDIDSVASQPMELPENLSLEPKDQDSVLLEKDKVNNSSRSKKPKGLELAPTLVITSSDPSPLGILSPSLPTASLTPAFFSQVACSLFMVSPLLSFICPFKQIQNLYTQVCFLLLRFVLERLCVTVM
# In short: as §1
# ETV2 = target: T10, ETV2 (Homo sapiens, UniProt O00321 1-342); conditions: protein: recombinant; tags: N-terminal GST; dsDNA, one strand shown
# T10 sequence: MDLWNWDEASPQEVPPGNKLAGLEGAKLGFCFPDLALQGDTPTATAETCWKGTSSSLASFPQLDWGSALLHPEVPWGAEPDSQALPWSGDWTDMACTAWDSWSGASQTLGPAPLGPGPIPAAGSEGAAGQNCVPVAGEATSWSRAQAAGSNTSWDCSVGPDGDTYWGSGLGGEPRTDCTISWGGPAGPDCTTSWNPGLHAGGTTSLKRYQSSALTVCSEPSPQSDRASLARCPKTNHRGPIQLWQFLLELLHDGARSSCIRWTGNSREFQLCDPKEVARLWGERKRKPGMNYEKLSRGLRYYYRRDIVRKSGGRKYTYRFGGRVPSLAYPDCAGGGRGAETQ
# In short: as §1
# ELF3 = target: T11, ELF3 (Homo sapiens, UniProt P78545 1-371); conditions: protein: recombinant; tags: N-terminal GST; dsDNA, one strand shown
# T11 sequence: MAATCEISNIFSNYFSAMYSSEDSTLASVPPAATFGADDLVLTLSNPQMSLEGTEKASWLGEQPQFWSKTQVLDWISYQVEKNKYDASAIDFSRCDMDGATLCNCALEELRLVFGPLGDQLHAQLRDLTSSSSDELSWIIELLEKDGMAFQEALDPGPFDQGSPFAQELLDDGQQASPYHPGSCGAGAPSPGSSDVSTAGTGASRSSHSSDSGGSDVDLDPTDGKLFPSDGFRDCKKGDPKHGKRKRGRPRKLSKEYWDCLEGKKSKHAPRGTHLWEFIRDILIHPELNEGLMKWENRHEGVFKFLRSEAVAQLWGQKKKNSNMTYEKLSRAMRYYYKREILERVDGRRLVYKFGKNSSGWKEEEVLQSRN
# In short: as §1
# CRX = CRX (Homo sapiens, UniProt O43186 1-299); conditions: protein: recombinant; tags: N-terminal GST; dsDNA, one strand shown
# CRX, sequence (O43186 whole entry): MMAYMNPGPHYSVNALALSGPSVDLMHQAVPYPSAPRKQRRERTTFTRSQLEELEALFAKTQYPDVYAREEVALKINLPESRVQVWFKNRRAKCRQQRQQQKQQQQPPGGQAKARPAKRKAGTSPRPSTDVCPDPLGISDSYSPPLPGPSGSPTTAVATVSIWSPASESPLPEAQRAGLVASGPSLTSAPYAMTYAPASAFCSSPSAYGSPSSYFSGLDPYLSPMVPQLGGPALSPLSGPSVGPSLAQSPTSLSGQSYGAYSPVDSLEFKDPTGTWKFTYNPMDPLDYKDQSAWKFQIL
# In short: as §1
# ETV1 = ETV1 (Homo sapiens, UniProt P50549 1-477); conditions: protein: recombinant; tags: N-terminal GST; dsDNA, one strand shown
# ETV1, sequence (P50549 whole entry): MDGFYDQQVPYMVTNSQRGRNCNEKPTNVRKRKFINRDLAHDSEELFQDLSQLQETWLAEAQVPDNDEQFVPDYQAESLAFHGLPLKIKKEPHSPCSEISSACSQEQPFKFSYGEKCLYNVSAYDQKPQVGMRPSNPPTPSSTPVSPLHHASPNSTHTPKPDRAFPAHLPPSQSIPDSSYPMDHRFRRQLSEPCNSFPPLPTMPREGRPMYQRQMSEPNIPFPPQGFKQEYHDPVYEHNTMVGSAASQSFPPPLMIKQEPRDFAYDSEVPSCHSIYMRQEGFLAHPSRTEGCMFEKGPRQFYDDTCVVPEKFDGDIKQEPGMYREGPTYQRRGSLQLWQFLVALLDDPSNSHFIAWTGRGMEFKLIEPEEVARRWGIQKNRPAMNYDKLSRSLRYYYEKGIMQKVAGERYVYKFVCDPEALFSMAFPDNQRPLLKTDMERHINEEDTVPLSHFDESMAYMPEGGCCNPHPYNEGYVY
# In short: as §1
sequence,measurement,setting,value
TTATAG,binding signal,FLI1,"1.13 fold enrichment (6-mer frequency, TF over GST control)"
same,binding signal,ELK1,"1.09 fold enrichment (6-mer frequency, TF over GST control)"
same,binding signal,GABPA,"1.22 fold enrichment (6-mer frequency, TF over GST control)"
same,binding signal,ERG,"1.04 fold enrichment (6-mer frequency, TF over GST control)"
same,binding signal,ELF1,"1.2 fold enrichment (6-mer frequency, TF over GST control)"
same,binding signal,EHF,"1.25 fold enrichment (6-mer frequency, TF over GST control)"
same,binding signal,SPI1,"1.2 fold enrichment (6-mer frequency, TF over GST control)"
same,binding signal,SPIB,"1.2 fold enrichment (6-mer frequency, TF over GST control)"
same,binding signal,ELK3,"1.03 fold enrichment (6-mer frequency, TF over GST control)"
same,binding signal,FEV,"1.17 fold enrichment (6-mer frequency, TF over GST control)"
same,binding signal,ETV5,"1.29 fold enrichment (6-mer frequency, TF over GST control)"
same,binding signal,HSF1,"1.8 fold enrichment (6-mer frequency, TF over GST control)"
same,binding signal,SPIC,"1.38 fold enrichment (6-mer frequency, TF over GST control)"
same,binding signal,ELF4,"1.13 fold enrichment (6-mer frequency, TF over GST control)"
same,binding signal,ELK4,"1.24 fold enrichment (6-mer frequency, TF over GST control)"
same,binding signal,ETV2,"1.07 fold enrichment (6-mer frequency, TF over GST control)"
same,binding signal,ELF3,"1.27 fold enrichment (6-mer frequency, TF over GST control)"
same,binding signal,CRX,"2.46 fold enrichment (6-mer frequency, TF over GST control)"
same,binding signal,ETV1,"1.18 fold enrichment (6-mer frequency, TF over GST control)"
